Inconclusive results are not listed. The source made the active and inactive calls. Unless noted, calls come from the whole dose curve; as a rule, active = well fitted inhibition curve with a large enough effect; inconclusive = small, poorly fitted or top-dose-only effect; inactive = flat fitted curve, though single readings scatter.
Experiments:
[1] = qHTS drug screen for cell cycle checkpoint inhibitors in PARPi-resistant BRCA-mutant ovarian cancer cell lines. (AID 1963452; calls by dose curve); details: PEO1/OlaR viability, CellTiter-Glo luminescence, 96 h, stronger effect = lower value
Method in brief: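 PEO1, PEO4 and PEO1/OlaR ovarian cancer cells, 600 per well, exposed 96 h at 37C to a dilution series. Viability read by CellTiter-Glo luminescence, normalized to DMSO and empty wells; activity summarized as Z-AUC.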

[2] = qHTS for identification of novel therapeutic agents for treatment of microphthalmiaassociated transcription factor (MiT) renal cell carcinoma (RCC) (AID 1963991; calls by dose curve; note: potency is the fitted concentration of half-maximal effect); details: CellTiter-Glo, 48 h; for z-score: stronger effect = lower value
Method in brief: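 Three TFE3-fusion RCC cell lines (UOK109, UOK124, UOK145), 500 cells/well, were exposed to the 1912-compound MIPE 4.0 library for 48 hours at 37 C. Viability was read by CellTiter-Glo luminescence, normalised to DMSO (100%) and empty wells (0%), with 11-concentration curve fits.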

[3] = qHTS profiling for inhibitors of Plasmodium falciparum proliferation (AID 504749);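 note: 0% = DMSO vehicle and full inhibition = artemisinin control; nearly all actives have a fitted effect of over 60% in size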; details: P. falciparum in erythrocytes, SYBR Green DNA, 72 h, at 28.7 µM (top of the series)
Method in brief: (§1)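 Readout was DNA-dye fluorescence from lysed cultures, ex 485/em 535 nm. Parasitized red cells had grown 72 h with compound; data scaled between 0.29 uM artemisinin and DMSO wells and corrected using vehicle-only plates.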

3D7 = assay: as above; details: P. falciparum in erythrocytes, SYBR Green DNA, 72 h; series mostly up to 28.7 µM
Method in brief: as §1

7G8 = assay: as above; details: P. falciparum in erythrocytes, SYBR Green DNA, 72 h; series mostly up to 28.7 µM
Method in brief: as §1

AA1029 = assay: as above; details: P. falciparum in erythrocytes, SYBR Green DNA, 72 h; series mostly up to 28.7 µM
Method in brief: as §1

AS120 = assay: as above; details: P. falciparum in erythrocytes, SYBR Green DNA, 72 h; series mostly up to 28.7 µM
Method in brief: as §1

ATS189 = assay: as above; details: P. falciparum in erythrocytes, SYBR Green DNA, 72 h; series mostly up to 28.7 µM
Method in brief: as §1

ATS95 = assay: as above; details: P. falciparum in erythrocytes, SYBR Green DNA, 72 h; series mostly up to 28.7 µM
Method in brief: as §1

C2A = assay: as above; details: P. falciparum in erythrocytes, SYBR Green DNA, 72 h; series mostly up to 28.7 µM
Method in brief: as §1

CP185 = assay: as above; details: P. falciparum in erythrocytes, SYBR Green DNA, 72 h; series mostly up to 28.7 µM
Method in brief: as §1

CP191 = assay: as above; details: P. falciparum in erythrocytes, SYBR Green DNA, 72 h; series mostly up to 28.7 µM
Method in brief: as §1

CP192 = assay: as above; details: P. falciparum in erythrocytes, SYBR Green DNA, 72 h; series mostly up to 28.7 µM
Method in brief: as §1

CP194 = assay: as above; details: P. falciparum in erythrocytes, SYBR Green DNA, 72 h; series mostly up to 28.7 µM
Method in brief: as §1

CP201 = assay: as above; details: P. falciparum in erythrocytes, SYBR Green DNA, 72 h; series mostly up to 28.7 µM
Method in brief: as §1

CP203 = assay: as above; details: P. falciparum in erythrocytes, SYBR Green DNA, 72 h; series mostly up to 28.7 µM
Method in brief: as §1

CP211 = assay: as above; details: P. falciparum in erythrocytes, SYBR Green DNA, 72 h; series mostly up to 28.7 µM
Method in brief: as §1

CP217 = assay: as above; details: P. falciparum in erythrocytes, SYBR Green DNA, 72 h; series mostly up to 28.7 µM
Method in brief: as §1

CP237 = assay: as above; details: P. falciparum in erythrocytes, SYBR Green DNA, 72 h; series mostly up to 28.7 µM
Method in brief: as §1

CP215 = assay: as above; details: P. falciparum in erythrocytes, SYBR Green DNA, 72 h; series mostly up to 28.7 µM
Method in brief: as §1

[4] = measured here: PEO1 parental Z-AUC
[5] = TFE3-RCC UOK109 viability, measured here: UOK109 Z-AUC
[6] = TFE3-RCC viability, measured here: UOK124 Z-AUC
[7] = TFE3-RCC viability, measured here: UOK145 Z-AUC

SMILES: O=C(O)c1ccc(-n2nc(-c3ccccc3O)nc2-c2ccccc2O)cc1
- Z-AUC [1]: 0.434 (inactive)
- Z-AUC [1, 4]: -0.254
- Z-AUC ([1]; measured here: PEO4 Z-AUC): -0.47

SMILES: CC(C(=O)O)c1ccc2c(c1)CC(=O)c1ccccc1S2 (stereo not given)
- Z-AUC [1]: 1.18 (inactive)
- Z-AUC [1, 4]: 0.703
- Z-AUC ([1]; measured here: PEO4 Z-AUC): 0.789

SMILES: CCC(=O)O[C@]1(C(=O)CCl)[C@@H](C)C[C@H]2[C@@H]3CCC4=CC(=O)C=C[C@]4(C)[C@@]3(F)[C@@H](O)C[C@@]21C
- Z-AUC [1]: -0.206 (inactive)
- Z-AUC [1, 4]: 0.492
- Z-AUC ([1]; measured here: PEO4 Z-AUC): -0.658

SMILES: COC(=O)Nc1nc2ccc(S(=O)c3ccccc3)cc2[nH]1 (stereo not given)
- Z-AUC [1]: 0.889 (inactive)
- Z-AUC [1, 4]: 0.292
- Z-AUC ([1]; measured here: PEO4 Z-AUC): 0.543

SMILES: NC1(c2ccc(-c3nc4ccn5c(=O)[nH]nc5c4cc3-c3ccccc3)cc2)CCC1
- Z-AUC [1]: 0.493 (inactive)
- Z-AUC [1, 4]: 0.0138
- Z-AUC ([1]; measured here: PEO4 Z-AUC): -0.184

SMILES: NNC(=O)c1ccncc1
- Z-AUC [1]: 0.416 (inactive)
- Z-AUC [1, 4]: 1.78
- Z-AUC ([1]; measured here: PEO4 Z-AUC): 1.56
- z-score [2, 5]: 1.86
- z-score [2, 6]: 0.222
- z-score [2, 7]: 0.436

SMILES: CC(=O)[C@H]1CC[C@H]2[C@@H]3CC=C4C[C@@H](O)CC[C@]4(C)[C@H]3CC[C@]12C
- Z-AUC [1]: 1.05 (inactive)
- Z-AUC [1, 4]: 0.974
- Z-AUC ([1]; measured here: PEO4 Z-AUC): 0.706
- z-score [2, 5]: 0.424
- z-score [2, 6]: 0.52
- z-score [2, 7]: 0.375

SMILES: COCCCOc1cc(C[C@@H](C[C@H](N)[C@@H](O)C[C@H](C(=O)NCC(C)(C)C(N)=O)C(C)C)C(C)C)ccc1OC
- Z-AUC [1]: 1.16 (inactive)
- Z-AUC [1, 4]: 1.52
- Z-AUC ([1]; measured here: PEO4 Z-AUC): 1.51
- z-score [2, 5]: 1.1
- z-score [2, 6]: 0.318
- z-score [2, 7]: 1.4

SMILES: NC(=O)c1cccc(N)c1
- Z-AUC [1]: 1.42 (inactive)
- Z-AUC [1, 4]: 1.33
- Z-AUC ([1]; measured here: PEO4 Z-AUC): 0.943

SMILES: Nc1nc(=S)c2[nH]cnc2[nH]1
- Z-AUC [1]: 0.0206 (inactive)
- Z-AUC [1, 4]: -0.887
- Z-AUC ([1]; measured here: PEO4 Z-AUC): -1.01

SMILES: C[C@@H](CN1CC(=O)NC(=O)C1)N1CC(=O)NC(=O)C1
- Z-AUC [1]: 1.24 (inactive)
- Z-AUC [1, 4]: 1.43
- Z-AUC ([1]; measured here: PEO4 Z-AUC): 0.873

SMILES: O=C(O)c1cccnc1
- Z-AUC [1]: 0.136 (inactive)
- Z-AUC [1, 4]: -0.782
- Z-AUC ([1]; measured here: PEO4 Z-AUC): -0.146
- z-score [2, 5]: 0.704
- z-score [2, 6]: 0.528
- z-score [2, 7]: 0.253

SMILES: Nc1nc(F)nc2c1ncn2[C@@H]1O[C@H](CO)[C@@H](O)[C@@H]1O
- Z-AUC [1]: 0.0458 (inactive)
- Z-AUC [1, 4]: 0.0902
- Z-AUC ([1]; measured here: PEO4 Z-AUC): 0.704
- Potency ([2]; TFE3-RCC UOK109 viability, active = Z-AUC below -0.8 in all three lines): 372 nM (active)
- z-score [2, 5]: -1.54
- z-score [2, 6]: -1.3
- z-score [2, 7]: -1.61

SMILES: Cn1nnc2c(C(N)=O)ncn2c1=O
- Z-AUC [1]: 1.52 (inactive)
- Z-AUC [1, 4]: 1.36
- Z-AUC ([1]; measured here: PEO4 Z-AUC): 1.39
- z-score [2, 5]: 0.106
- z-score [2, 6]: 0.527
- z-score [2, 7]: 0.42
- activity, negative = inhibition ([3]; parasite line A): 6.45% (inactive)
- activity, negative = inhibition ([3]; parasite line B): 3.99% (inactive)
- Potency (3D7): inactive
- Potency (7G8): inactive
- Potency (AA1029): inactive
- Potency (AS120): inactive
- Potency (ATS189): inactive
- Potency (ATS95): inactive
- Potency (C2A): inactive
- Potency (CP185): inactive
- Potency (CP191): inactive
- Potency (CP192): inactive
- Potency (CP194): inactive
- Potency (CP201): inactive
- Potency (CP203): inactive
- Potency (CP211): inactive
- Potency (CP217): inactive
- Potency (CP237): inactive

SMILES: CO[C@@H]1[C@@H](OC(N)=O)[C@@H](O)[C@H](Oc2ccc3c(O)c(NC(=O)c4ccc(O)c(CC=C(C)C)c4)c(=O)oc3c2C)OC1(C)C
- Z-AUC [1]: -0.0911 (inactive)
- Z-AUC [1, 4]: 0.276
- Z-AUC ([1]; measured here: PEO4 Z-AUC): 0.63
- z-score [2, 5]: 0.755
- z-score [2, 6]: 0.269
- z-score [2, 7]: 0.567

SMILES: O=P(O)(O)C(O)(Cc1cccnc1)P(=O)(O)O
- Z-AUC [1]: 0.331 (inactive)
- Z-AUC [1, 4]: 0.503
- Z-AUC ([1]; measured here: PEO4 Z-AUC): 0.956
- z-score [2, 5]: 0.388
- z-score [2, 6]: 0.644
- z-score [2, 7]: 0.537
- activity, negative = inhibition ([3]; parasite line A): 11.1% (inactive)
- activity, negative = inhibition ([3]; parasite line B): 6.62% (inactive)
- Potency (3D7): inactive
- Potency (7G8): inactive
- Potency (AA1029): inactive
- Potency (AS120): inactive
- Potency (ATS189): inactive
- Potency (ATS95): inactive
- Potency (C2A): inactive
- Potency (CP185): inactive
- Potency (CP191): inactive
- Potency (CP192): inactive
- Potency (CP194): inactive
- Potency (CP201): inactive
- Potency (CP203): inactive
- Potency (CP211): inactive
- Potency (CP215): inactive
- Potency (CP217): inactive
- Potency (CP237): inactive

Reference: PubChem BioAssay (NCATS)
